The values below come from PubChem BioAssay (NCATS).

Assay [1] is described as follows: Viability qHTS for spleen associated tyrosine kinase inhibitor (SYKi) naive MV4-11 cells (AID 1963823). Further: nearly all actives have a fitted effect of over 40% in size. The conditions noted are these: MV4-11 AML viability, CellTiter-Glo luminescence, 72 h; series mostly up to 45 µM. Put shortly: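 SYKi-naive MV4-11 AML cells, 500 per well, were exposed to library compounds for 72 hr at 37 C, 5% CO2. Viability was then read by CellTiter-Glo luminescence after 10 min at room temperature.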
On the technique in general: In qHTS, concentration-response curves come from the screen itself.

Assay [2] can be described thus: Viability qHTS for spleen associated tyrosine kinase inhibitor (SYKi) drug resistant MV4-11 cells (AID 1963824). Further: nearly all actives have a fitted effect of over 35% in size. The following applies: SYKi-resistant MV4-11 viability, CellTiter-Glo, 72 h; series mostly up to 45 µM. A digest of the protocol: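 SYK-inhibitor-resistant MV4-11 AML cells were seeded at 500 per well onto compound and cultured 72 hours (37 °C, 5% CO2). CellTiter-Glo was then added, and after 10 min at room temperature, luminescence gave viability.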

Assay [3] is described as follows: Quantitative highthroughput screen to assess conditional lethalithy of NOMO1 cells grown in RPMI1640 with untreated serum (RPMI+s) (AID 1963876). Further: nearly all actives have a fitted effect of over 35% in size.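 On Viability: 100% = DMSO wells and 0% = empty wells without cells.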 The following applies: NOMO1 AML cells in RPMI+serum, CellTiter-Glo viability, 48 h; series mostly up to 45.8 µM. A digest of the protocol:
(§1)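 Each medium arm—HPLM with 10% dialyzed FBS, or RPMI1640 with 5 mM glucose and 10% untreated or dialyzed FBS—was screened against an 11-point, 3-fold compound titration for 48 h at 37 °C, with CellTiter-Glo luminescence as endpoint.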
For orientation: Cellular ATP, detected with luciferase, serves as a proxy for viable cell number.

Assay [4] is described as follows: Quantitative highthroughput screen to assess conditional lethalithy of NOMO1 cells grown in RPMI1640 with dialyzed fetal bovine serum (RPMI+ds) (AID 1963877). Further: nearly all actives have a fitted effect of over 30% in size.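 On Viability: 100% = DMSO control wells and 0% = empty wells.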 The conditions noted are these: NOMO1 in RPMI+dialyzed FBS viability, ATP luminescence, 48 h; series mostly up to 45.8 µM. A digest of the protocol: as §1
Assay [5] is described as follows: Quantitative highthroughput screen to assess conditional lethalithy of NOMO1 cells grown in Human Plasma-Like Medium with dialyzed fetal bovine serum (HPLM+ds) (AID 1963878). Further: nearly all actives have a fitted effect of over 35% in size.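 On Viability: 100% = DMSO wells and 0% = empty wells on each plate.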 The conditions noted are these: NOMO1 AML cells in HPLM+ds, CellTiter-Glo viability, 48 h; series mostly up to 45.8 µM. A digest of the protocol: as §1
Assay [6] is described as follows: Quantitative highthroughput screen to assess conditional lethalithy of P12 Ichikawa cells grown in Human Plasma-Like Medium with dialyzed fetal bovine serum (HPLM+ds) (AID 1963879). Further: nearly all actives have a fitted effect of over 35% in size. The conditions noted are these: ATP luminescence, 48 h; Potency: viability; series mostly up to 45.8 µM. A digest of the protocol: as §1
Assay [7] can be described thus: Quantitative highthroughput screen to assess conditional lethalithy of P12 Ichikawa cells grown in RPMI1640 with dialyzed fetal bovine serum (RPMI+ds) (AID 1963880). Further: nearly all actives have a fitted effect of over 35% in size.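 On Viability: 100% = DMSO wells and 0% = empty wells on each plate.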 The conditions noted are these: ATP luminescence, 48 h; Potency: P12-Ichikawa viability; series mostly up to 45.8 µM. Put shortly: as §1
Assay [8] is described as follows: Quantitative highthroughput screen to assess conditional lethalithy of P12 Ichikawa cells grown in RPMI1640 with untreated serum (RPMI+s) (AID 1963881). Further: nearly all actives have a fitted effect of over 35% in size.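 On Viability: 100% = DMSO wells and 0% = empty wells without cells.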 The conditions noted are these: ATP luminescence, 48 h; Potency: viability; series mostly up to 45.8 µM. Put shortly:
as §1

Assay [9] is described as follows: Quantitative highthroughput screen to assess conditional lethalithy of SEM cells grown in Human Plasma-Like Medium with dialyzed fetal bovine serum (HPLM+ds) (AID 1963882). Further: nearly all actives have a fitted effect of over 35% in size. The conditions noted are these: SEM B-ALL cells in HPLM+ds, CellTiter-Glo viability, 48 h; series mostly up to 45.8 µM. A digest of the protocol: as §1
Assay [10] in a line: Quantitative highthroughput screen to assess conditional lethalithy of SEM cells grown in RPMI1640 with unreated serum (RPMI+s) (AID 1963883). Further: nearly all actives have a fitted effect of over 35% in size.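 On Viability: 100% = DMSO wells and 0% = empty wells without cells.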 The conditions noted are these: SEM B-ALL cells, CellTiter-Glo viability, 48 h; series mostly up to 45.8 µM. A digest of the protocol: as §1
A short description of assay [11]: Quantitative highthroughput screen to assess conditional lethalithy of SEM cells grown in RPMI1640 with dialyzed fetal bovine serum (RPMI+ds) (AID 1963884). Further: nearly all actives have a fitted effect of over 35% in size.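 On Viability: 100% = DMSO control wells and 0% = empty wells without cells.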 The following applies: SEM B-ALL cells, RPMI+dialyzed FBS, CellTiter-Glo viability, 48 h; series mostly up to 45.8 µM. A digest of the protocol:
as §1

A short description of assay [12]: Cellular viability qHTS for adrenocortical cancer (ACC) cell line SW-13 (AID 1963989). Further: nearly all actives have a fitted effect of over 65% in size.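 On activity (max response): cells grown in serum-free medium with ITS supplement; on the % scale 0 is the no-effect control and ±100 the full control effect.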 The conditions noted are these: SW-13 ACC cells viability, CellTiter-Glo, 48 h; activity (max response): stronger effect = lower value. Put shortly:
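Viability was read as CellTiter-Glo luminescence after 48 h compound treatment (up to 46 uM final) of SW-13 cells grown serum-free; titration curves were fit with a four-parameter logistic model to give IC50 and efficacy.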

Assay [13] in a line: Cellular viability qHTS for adrenocortical cancer (ACC) cell line NCI-H295R (AID 1963990). Further: nearly all actives have a fitted effect of over 60% in size. The conditions noted are these: CellTiter-Glo ATP luminescence, 48 h; series mostly up to 46.1 µM. Put shortly: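 CellTiter-Glo ATP luminescence, read 48 h after compound addition, measured viability of NCI-H295R adrenocortical cells grown serum-free with ITS. Final concentrations spanned up to 46 uM. Data normalized to DMSO and doxorubicin, fitted for IC50 and maximal response.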

Several values for one entry are separate records, joined by “and”; a condition that tells them apart may be missing. Identical values can stand only once. Records with an inconclusive call do not appear. More than one record can exist for a structure, and the calls need not agree. Activity calls are given as the source filed them. The call rests on the fitted dose curve; in most records, active means well fitted curve in the direction sought with a large enough effect; inconclusive means small, poorly fitted or top-dose-only effect, or another doubt; inactive means no such curve, though single readings can be large; an effect the other way counts as inactive or inconclusive.
Potency means the concentration at half of the fitted maximal effect.

In the case of `CCC(c1ccc(O)cc1)C(CC)c1ccc(O)cc1` (stereo not drawn), the Potency is 20.9 µM (active) in assay [1] and 26.3 µM (active) in assay [2]. The Potency entry in [3], in assay [4], in assay [5], in assay [6], in assay [7] and in [8] was “inactive” each time.
For `COc1ccc(C[C@@H](C)[C@@H](C)Cc2ccc(OC)c(OC)c2)cc1OC`, the Potency in [1] was 6.61 µM (active); in assay [2] it was 11.8 µM (active); in [3], 2.35 µM (active); in [4], 2.64 µM (active); in assay [5] it was 0.833 µM (active); in [6] it was 2.35 µM (active). In addition, the Potency in [7] is 2.35 µM (active); in [8], 2.35 µM (active); in [9], 2.64 µM (active); in assay [10], 2.64 µM (active); in assay [11], 2.64 µM (active). For the same molecule, the activity (max response) in assay [12] is -32.2% (inactive). Also, the Potency result in [13] was “inactive”.
In the case of `CN(C)c1ccc(Nc2nc(N)n(C(=O)c3c(F)cccc3F)n2)cc1`, the Potency in [1] was 3.66 µM (active); in assay [2], 4.17 µM (active); in assay [4] it was 11.8 µM (active). In [3], the Potency result is “inactive”.
On to `C=C1[C@H]2[C@H](O[C@@H]3O[C@H](COC(=O)/C=C/c4cc(OC)c(O)c(OC)c4)[C@@H](O)[C@H](O)[C@H]3O)OC=C(C(=O)O)[C@H]2C[C@@H]1O`, for which the Potency result in [1] and in assay [2] was “inactive” throughout.
Turning to `Cc1nc(C(=O)NCC(=O)O)c(O)c2ccc(Oc3ccccc3)cc12`, the Potency entry in assay [1], in assay [2], in [3], in [4], in [5] and in assay [6] was “inactive” in each case. The Potency result in assay [7], in assay [8], in assay [9], in assay [10] and in assay [11] was “inactive” throughout. In assay [12], the activity (max response) was 0.299% (inactive).
In the case of `CCc1ccc(OCc2ccccc2C(=O)Nc2ccc3nc(C)cc(N)c3c2)cc1`, the Potency in assay [1] is 1.66 µM (active); in assay [2], 2.09 µM (active); in assay [3], 9.35 µM (active); in assay [4], 8.33 µM (active); in [5], 3.32 µM (active); in [6], 9.35 µM (active). Besides, the Potency in assay [7] was 14.8 µM (active); in assay [8], 13.2 µM (active); in assay [9], 3.72 µM (active); in assay [10], 10.5 µM (active); in [11] it was 10.5 µM (active); in assay [12] it was 5.01 µM (active). Further, the Potency in assay [13] is 5.62 µM (active).
Consider `CS(=O)(=O)c1ccc([C@@H](C[C@H]2CCC(=O)C2)C(=O)Nc2cnccn2)cc1Cl`, for which the Potency in assay [1] and in assay [2] was 15.8 µM (active) each time.
For `CC(C)C(=O)Nc1ncc(-c2cc(C(F)F)nn2-c2c(Cl)cccc2Cl)s1`, the Potency in assay [1] was 18.6 µM (active); in assay [2], 13 µM (active). Also, the Potency result in [3] is “inactive”.
Turning to `C[C@@H](N)C1CCC(C(=O)Nc2ccncc2)CC1` (stereo partly drawn), the Potency entry in [1], in [2], in assay [3], in [4], in assay [5] and in [6] was “inactive” throughout. In addition, the Potency result in assay [7], in assay [8], in assay [9], in assay [10], in assay [11] and in assay [13] was “inactive” each time. In [12], the activity (max response) was -5.19% (inactive).
As for `NS(=O)(=O)c1cc2c(cc1Cl)NC=NS2(=O)=O`, the Potency entry in assay [1], in [2], in [3], in assay [4], in assay [5] and in assay [6] was “inactive” each time. Further, the Potency result in assay [7], in [8], in [9], in [10], in assay [11] and in [13] was “inactive” each time. The activity (max response) in [12] was 2.09% (inactive) and 0.632% (inactive).
For the molecule `Cc1c(C(=O)Nc2ccc(N3C[C@@H](C)O[C@@H](C)C3)nc2)cccc1-c1ccc(OC(F)(F)F)cc1`, the Potency result is “inactive and 16.6 µM (active)” in assay [1]; “inactive and 7.42 µM (active)” in assay [2]; 5.26 µM (active) in [3]; 11.8 µM (active) in [4]; 3.32 µM (active) in assay [5]; 2.35 µM (active) in [6]. The Potency in assay [7] is 4.18 µM (active); in assay [8] it was 4.18 µM (active); in [9] it was 2.96 µM (active); in assay [10] it was 1.48 µM (active); in [11], 2.35 µM (active); in assay [13], 10 µM (active). In addition, the activity (max response) in [12] is -4.43% (inactive).
As to `NCCS(=O)(=O)O`, the Potency result in assay [1], in [2], in assay [3], in assay [4], in assay [5] and in [6] was “inactive” throughout. Further, the Potency result in assay [7], in assay [8], in assay [9], in assay [10], in [11] and in assay [13] was “inactive” throughout. Further, the activity (max response) in assay [12] is 6.15% (inactive) and -3.63% (inactive).
On to `CC(C)OC(=O)C1=CN(C(=O)c2ccc(F)c(F)c2)CC(C)(C)c2c1[nH]c1ccccc21`, for which the values for the Potency in assay [1] and in [2] were 8.33 µM (active) and 13.2 µM (active), respectively. The Potency entry in assay [3], in assay [4], in [5], in [6], in assay [7] and in assay [8] was “inactive” each time. In addition, the Potency result in [9], in assay [10], in [11] and in [13] was “inactive” throughout. In addition, the activity (max response) in assay [12] is -5.24% (inactive).
Consider `CN(C)c1ccc(C(=C2C=CC(=[N+](C)C)C=C2)c2ccc(N(C)C)cc2)cc1`, for which the Potency in assay [1] was 0.332 µM (active); in [2], 0.372 µM (active); in assay [3], 0.148 µM (active); in assay [4], 0.132 µM (active); in assay [5] it was 0.118 µM (active); in [6] it was 0.264 µM (active). Besides, the Potency in assay [7] was 0.132 µM (active); in assay [8] it was 0.118 µM (active); in assay [9], 0.118 µM (active); in [10] it was 0.105 µM (active); in assay [11] it was 0.0935 µM (active); in assay [12], 651 nM (active) and 1.58 µM (active). Further, the Potency in assay [13] was 920 nM (active) and 2.82 µM (active).
As for `CN(C)c1nc(N(C)C)nc(N(C)C)n1`, the Potency entry in assay [1], in assay [2], in assay [3], in assay [4], in [5] and in assay [6] was “inactive” each time. The Potency result in assay [7], in [8], in assay [9], in [10], in assay [11] and in assay [13] was “inactive” each time. Also, in [12], the activity (max response) is -1.75% (inactive) and -4.21% (inactive).
